From the supplement of paper PMC10849652
About 7,900 targets were measured; listed, in parts, are those with a hit and a random draw of the rest. About 0.6% of all pairs of compound and target were hits. A number with no mark means an inactive call.

Columns and labels:
Experiment in all cases: log2 fold change, soluble protein after heating vs DMSO (PISA); higher = thermal stabilisation; K562 cells, 10 uM, 30 min; active = over 0.2 and 3.5 SD of the protein, either way, in both replicates (recomputed)
[1] = compound: COC1=CC=C(C=C1)CN2C=CC3=C2C=C(C=C3)C(=O)NO
Outline: (§1)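 Values are thermal stability changes relative to control samples and are taken from duplicates. They are stated as log2 fold changes. Before quantification by TMTpro 16plex LC-MS/MS with equalised channel sums, K562 cells at 2×10^6 cells/mL were treated with 10 μM compound for 30 min, heated in aliquots for 3 min across 48°C-58°C, pooled, extracted in PBS with 0.5% NP-40 at 4°C, and centrifuged at 21,000xg for 90 min to give the soluble supernatant.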

[2] = compound: CON(C)C(=O)N1N=C(c2cc(F)ccc2F)S[C@@]1(CCCN)c1ccccc1 [filanesib]
Outline: as §1

[3] = compound: CO[C@H]1C[C@@H]2CC[C@@H](C)[C@@](O)(O2)C(=O)C(=O)N2CCCC[C@H]2C(=O)O[C@H]([C@H](C)C[C@@H]2CC[C@H](n3cnnn3)[C@H](OC)C2)CC(=O)[C@H](C)/C=C(\C)[C@@H](O)[C@@H](OC)C(=O)[C@H](C)C[C@H](C)/C=C/C=C/C=C/1C [zotarolimus]
Outline: as §1

[4] = compound: COc1cc(C(=O)O)ccc1NC(=O)[C@@H]1N[C@@H](CC(C)(C)C)[C@](C#N)(c2ccc(Cl)cc2F)[C@H]1c1cccc(Cl)c1F [idasanutlin]
Outline: as §1

[5] = compound: COc1cc(Nc2ncc3c(n2)-c2ccc(Cl)cc2C(c2c(F)cccc2OC)=NC3)ccc1C(=O)O [alisertib]
Outline: as §1

[6] = compound: COc1cc2nc(-c3cc(F)ccc3O)nc(N[C@@H]3CNC[C@H]3C(C)(C)O)c2cc1OC
Outline: as §1

[7] = compound: COc1cc2ncnc(Nc3ccc(F)c(Cl)c3)c2cc1OCCCN1CCOCC1 [gefitinib]
Outline: as §1

[8] = compound: COc1cccc2cc(-c3nc([C@H]4CC[C@H](C(=O)O)CC4)n4ncnc(N)c34)[nH]c12
Outline: as §1

[9] = compound: CS(=O)(=O)CCNCc1ccc(-c2ccc3ncnc(Nc4ccc(OCc5cccc(F)c5)c(Cl)c4)c3c2)o1 [lapatinib]
Outline: as §1

[10] = compound: CS(=O)(=O)N1CCN(Cc2cc3nc(-c4cccc5[nH]ncc45)nc(N4CCOCC4)c3s2)CC1 [pictilisib]
Outline: as §1

[11] = compound: CS(=O)(=O)c1ccc(-c2cnc(N)c(C(=O)Nc3ccccc3)n2)cc1
Outline: as §1

[12] = compound: C[C@@H](Oc1cc(-c2cnn(C3CCNCC3)c2)cnc1N)c1c(Cl)ccc(F)c1Cl [crizotinib]
Outline: as §1

[13] = compound: C[C@@H]1COCCN1C2=NC(=NC(=C2)C3(CC3)S(=O)(=O)C)C4=C5C=CNC5=CC=C4
Outline: as §1

[14] = compound: C[C@H](C1=CC=C(C=C1)C(=O)NC2=C3C=CNC3=NC=C2)N
Outline: as §1

[15] = compound: C[C@H](Nc1ncnc2nc[nH]c12)c1cc2cccc(Cl)c2c(=O)n1-c1ccccc1 [duvelisib]
Outline: as §1

[16] = compound: Cc1cc(Nc2cc(CN3CCOCC3)c3nc(C)c(Cc4ccc(Cl)cc4F)n3n2)n[nH]1 [gandotinib]
Outline: as §1

[17] = compound: Cc1cc(Nc2cc(N3CCN(C)CC3)nc(Sc3ccc(NC(=O)C4CC4)cc3)n2)n[nH]1 [tozasertib]
Outline: as §1

[18] = compound: Cc1cc(SCc2sc(-c3ccc(C(F)(F)F)cc3)nc2C)ccc1OCC(=O)O
Outline: as §1

[19] = compound: Cc1ccc(-n2nc(C(C)(C)C)cc2NC(=O)Nc2ccc(OCCN3CCOCC3)c3ccccc23)cc1 [doramapimod]
Outline: as §1

[20] = compound: Cc1ccc(C(=O)N(CCCN)[C@@H](c2nc3cc(Cl)ccc3c(=O)n2Cc2ccccc2)C(C)C)cc1 [ispinesib]
Outline: as §1

UniProt Q13362, sequence (Q13362 whole entry, looked up): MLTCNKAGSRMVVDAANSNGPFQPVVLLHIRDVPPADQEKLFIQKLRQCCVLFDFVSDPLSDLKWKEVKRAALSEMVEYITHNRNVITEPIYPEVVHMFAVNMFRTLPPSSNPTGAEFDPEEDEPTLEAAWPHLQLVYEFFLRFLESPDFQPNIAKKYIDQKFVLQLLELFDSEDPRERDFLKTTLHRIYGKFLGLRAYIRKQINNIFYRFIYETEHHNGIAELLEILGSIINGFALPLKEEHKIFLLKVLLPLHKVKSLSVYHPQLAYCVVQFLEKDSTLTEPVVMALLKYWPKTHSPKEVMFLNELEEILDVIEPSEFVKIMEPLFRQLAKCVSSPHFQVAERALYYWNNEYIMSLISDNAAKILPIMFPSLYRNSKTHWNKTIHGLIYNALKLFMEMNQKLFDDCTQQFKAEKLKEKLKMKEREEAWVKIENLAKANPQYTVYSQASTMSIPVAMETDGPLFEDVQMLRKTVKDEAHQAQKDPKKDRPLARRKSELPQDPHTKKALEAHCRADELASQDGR
UniProt P54619, sequence (P54619 whole entry, looked up): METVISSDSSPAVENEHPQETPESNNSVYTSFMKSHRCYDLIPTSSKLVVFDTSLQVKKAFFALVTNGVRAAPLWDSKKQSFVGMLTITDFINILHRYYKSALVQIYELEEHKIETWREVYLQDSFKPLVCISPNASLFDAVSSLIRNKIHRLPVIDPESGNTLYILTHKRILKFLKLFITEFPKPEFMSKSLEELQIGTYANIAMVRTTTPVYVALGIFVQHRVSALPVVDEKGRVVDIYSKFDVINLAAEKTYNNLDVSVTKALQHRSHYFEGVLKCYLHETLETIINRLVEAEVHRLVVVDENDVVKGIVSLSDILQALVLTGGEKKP
UniProt P19174, sequence (P19174 whole entry, looked up): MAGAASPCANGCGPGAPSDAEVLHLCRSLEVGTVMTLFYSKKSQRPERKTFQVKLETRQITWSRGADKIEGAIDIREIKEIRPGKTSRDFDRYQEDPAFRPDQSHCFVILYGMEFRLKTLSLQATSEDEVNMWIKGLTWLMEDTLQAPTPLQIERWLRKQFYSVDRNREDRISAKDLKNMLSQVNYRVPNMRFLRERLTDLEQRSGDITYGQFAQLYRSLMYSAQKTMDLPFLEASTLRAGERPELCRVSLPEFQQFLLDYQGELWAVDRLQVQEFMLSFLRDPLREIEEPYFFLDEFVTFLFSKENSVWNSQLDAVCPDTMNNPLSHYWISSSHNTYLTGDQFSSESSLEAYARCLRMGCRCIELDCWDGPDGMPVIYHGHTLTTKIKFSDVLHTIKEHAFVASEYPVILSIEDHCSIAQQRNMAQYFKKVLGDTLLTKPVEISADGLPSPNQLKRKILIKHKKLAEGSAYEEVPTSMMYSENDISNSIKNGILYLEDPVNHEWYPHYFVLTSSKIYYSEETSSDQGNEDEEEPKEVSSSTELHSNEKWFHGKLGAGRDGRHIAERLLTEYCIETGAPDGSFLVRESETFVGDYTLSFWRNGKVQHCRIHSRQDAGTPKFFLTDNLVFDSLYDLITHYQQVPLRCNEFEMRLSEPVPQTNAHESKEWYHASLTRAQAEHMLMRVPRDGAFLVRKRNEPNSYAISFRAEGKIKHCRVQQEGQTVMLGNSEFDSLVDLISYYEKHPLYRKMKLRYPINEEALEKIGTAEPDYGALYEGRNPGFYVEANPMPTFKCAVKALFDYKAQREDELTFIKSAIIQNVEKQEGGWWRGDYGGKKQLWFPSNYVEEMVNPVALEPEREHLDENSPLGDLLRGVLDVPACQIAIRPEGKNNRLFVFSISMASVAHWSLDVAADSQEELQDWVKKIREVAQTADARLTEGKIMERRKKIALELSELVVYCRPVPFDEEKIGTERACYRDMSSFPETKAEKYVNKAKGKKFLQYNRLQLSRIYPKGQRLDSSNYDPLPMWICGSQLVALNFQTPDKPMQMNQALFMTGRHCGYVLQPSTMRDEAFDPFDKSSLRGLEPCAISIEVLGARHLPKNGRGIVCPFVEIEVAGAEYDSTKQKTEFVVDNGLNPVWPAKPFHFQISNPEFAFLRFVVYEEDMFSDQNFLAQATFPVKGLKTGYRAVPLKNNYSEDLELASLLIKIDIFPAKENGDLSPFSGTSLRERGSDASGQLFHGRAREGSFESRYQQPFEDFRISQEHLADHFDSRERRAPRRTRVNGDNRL
UniProt P48556, sequence (P48556 whole entry, looked up): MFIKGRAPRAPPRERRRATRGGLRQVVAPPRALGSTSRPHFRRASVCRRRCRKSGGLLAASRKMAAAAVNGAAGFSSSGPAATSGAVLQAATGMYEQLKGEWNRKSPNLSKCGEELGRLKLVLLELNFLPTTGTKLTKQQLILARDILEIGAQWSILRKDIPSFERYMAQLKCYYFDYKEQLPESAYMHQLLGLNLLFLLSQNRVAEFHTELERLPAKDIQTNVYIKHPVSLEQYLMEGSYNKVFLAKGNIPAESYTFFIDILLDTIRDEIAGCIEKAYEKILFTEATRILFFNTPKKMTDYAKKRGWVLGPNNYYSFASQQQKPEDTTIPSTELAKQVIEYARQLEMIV
UniProt O15530, sequence (O15530 whole entry, looked up): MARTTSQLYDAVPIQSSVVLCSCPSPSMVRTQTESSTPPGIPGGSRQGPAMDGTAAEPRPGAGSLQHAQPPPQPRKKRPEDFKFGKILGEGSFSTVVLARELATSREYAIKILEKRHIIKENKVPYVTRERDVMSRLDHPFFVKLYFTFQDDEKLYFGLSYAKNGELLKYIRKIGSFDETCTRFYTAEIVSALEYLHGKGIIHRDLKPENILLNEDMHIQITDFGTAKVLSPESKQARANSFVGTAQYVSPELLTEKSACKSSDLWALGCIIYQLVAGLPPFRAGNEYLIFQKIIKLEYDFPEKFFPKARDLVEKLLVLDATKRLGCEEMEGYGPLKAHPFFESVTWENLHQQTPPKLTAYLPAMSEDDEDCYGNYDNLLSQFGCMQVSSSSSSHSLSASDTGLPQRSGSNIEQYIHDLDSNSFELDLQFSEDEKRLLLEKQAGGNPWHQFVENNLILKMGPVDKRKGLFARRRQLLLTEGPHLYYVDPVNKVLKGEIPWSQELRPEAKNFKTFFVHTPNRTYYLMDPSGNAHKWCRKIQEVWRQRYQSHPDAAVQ
UniProt Q8IV08, sequence (Q8IV08 whole entry, looked up): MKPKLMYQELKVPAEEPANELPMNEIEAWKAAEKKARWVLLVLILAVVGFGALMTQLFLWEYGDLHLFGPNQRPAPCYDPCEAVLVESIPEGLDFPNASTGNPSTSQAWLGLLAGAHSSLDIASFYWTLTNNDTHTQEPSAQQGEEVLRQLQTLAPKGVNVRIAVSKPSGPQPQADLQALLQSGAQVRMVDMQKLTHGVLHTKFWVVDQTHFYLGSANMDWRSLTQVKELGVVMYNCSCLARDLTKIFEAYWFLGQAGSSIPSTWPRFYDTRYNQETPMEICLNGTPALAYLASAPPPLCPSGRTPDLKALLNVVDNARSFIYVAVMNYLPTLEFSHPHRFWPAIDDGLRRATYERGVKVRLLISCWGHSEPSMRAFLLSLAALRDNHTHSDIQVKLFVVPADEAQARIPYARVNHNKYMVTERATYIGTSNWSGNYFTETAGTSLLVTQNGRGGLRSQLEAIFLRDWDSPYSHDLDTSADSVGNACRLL
UniProt P50336, sequence (P50336 whole entry, looked up): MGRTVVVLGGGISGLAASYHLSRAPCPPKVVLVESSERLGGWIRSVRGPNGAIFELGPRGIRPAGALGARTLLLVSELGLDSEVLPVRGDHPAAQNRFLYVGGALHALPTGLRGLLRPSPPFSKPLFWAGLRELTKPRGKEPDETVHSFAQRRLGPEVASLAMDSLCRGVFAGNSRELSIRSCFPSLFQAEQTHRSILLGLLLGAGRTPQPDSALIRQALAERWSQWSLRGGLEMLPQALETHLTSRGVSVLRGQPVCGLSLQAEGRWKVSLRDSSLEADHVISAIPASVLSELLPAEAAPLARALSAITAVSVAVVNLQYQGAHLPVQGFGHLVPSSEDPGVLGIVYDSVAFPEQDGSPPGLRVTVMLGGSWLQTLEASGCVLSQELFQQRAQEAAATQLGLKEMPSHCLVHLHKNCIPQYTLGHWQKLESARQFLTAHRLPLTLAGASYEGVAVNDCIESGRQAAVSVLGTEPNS
UniProt O95453, sequence (O95453 whole entry, looked up): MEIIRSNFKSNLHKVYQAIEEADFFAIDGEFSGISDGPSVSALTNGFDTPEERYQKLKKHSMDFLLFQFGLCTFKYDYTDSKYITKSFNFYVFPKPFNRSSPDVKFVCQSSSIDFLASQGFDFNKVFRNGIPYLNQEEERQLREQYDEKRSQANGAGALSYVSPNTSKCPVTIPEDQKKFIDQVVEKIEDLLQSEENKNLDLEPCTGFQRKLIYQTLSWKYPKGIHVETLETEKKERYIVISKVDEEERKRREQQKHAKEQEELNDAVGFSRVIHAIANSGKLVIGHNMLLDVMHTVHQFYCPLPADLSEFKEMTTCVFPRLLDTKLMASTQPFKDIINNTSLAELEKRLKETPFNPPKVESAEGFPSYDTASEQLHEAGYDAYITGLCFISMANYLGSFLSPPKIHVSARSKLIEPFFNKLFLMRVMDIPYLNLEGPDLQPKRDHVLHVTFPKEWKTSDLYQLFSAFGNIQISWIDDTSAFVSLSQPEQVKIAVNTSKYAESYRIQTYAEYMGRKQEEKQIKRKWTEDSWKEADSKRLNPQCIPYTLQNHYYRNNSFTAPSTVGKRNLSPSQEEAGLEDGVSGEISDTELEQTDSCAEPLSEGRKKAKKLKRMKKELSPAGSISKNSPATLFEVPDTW
UniProt Q6GMV3, sequence (Q6GMV3 whole entry, looked up): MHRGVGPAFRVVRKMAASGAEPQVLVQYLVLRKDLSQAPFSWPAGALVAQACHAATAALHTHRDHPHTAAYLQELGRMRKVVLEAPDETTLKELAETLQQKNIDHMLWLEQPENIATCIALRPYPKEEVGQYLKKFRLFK

Target	log2 fold change [1]	log2 fold change [2]	log2 fold change [3]	log2 fold change [4]	log2 fold change [5]	log2 fold change [6]	log2 fold change [7]	log2 fold change [8]	log2 fold change [9]	log2 fold change [10]	log2 fold change [11]	log2 fold change [12]	log2 fold change [13]	log2 fold change [14]	log2 fold change [15]	log2 fold change [16]	log2 fold change [17]	log2 fold change [18]	log2 fold change [19]	log2 fold change [20]
PPID (UniProt Q08752)	0.041	0	0.056	-0.055	-0.009	0.093	0.112	-0.091	-0.041	0.039	0.055	-0.102	0.046	0.071	-0.024	-0.145	0.043	0.088	0.007	-0.08
PECAM1 (UniProt P16284)	0.018	0.114	-0.002	-0.029	-0.053	0.025	0.02	0.063	-0.021	0.12	0.086	0.145	0.157	0.034	0.08	-0.001	-0.105	-0.03	-0.025	0.099
PSMD8 (UniProt P48556)	-0.046	0.055	-0.016	0.015	-0.097	-0.038	-0.022	-0.061	0.066	0.097	0.034	0.011	-0.053	0.156	-0.016	0.002	0.008	0.059	0.028	0.015
PRPF4B (UniProt Q13523)	-0.024	0.253	0.187	0.164	-0.047	-0.1	-0.023	0.003	0.19	0.097	0.024	-0.006	-0.025	-0.089	-0.081	0.007	0.062	0.01	0.044	0.082
PTRHD1 (UniProt Q6GMV3)	-0.051	0.065	-0.008	0.042	-0.103	-0.025	0.085	0.068	-0.061	0.02	0.003	0.006	0.184	-0.097	0.18	0.08	0.037	0.022	-0.036	0.225
PLD3 (UniProt Q8IV08)	-0.027	-0.131	-0.006	0.001	-0.139	0.019	0.008	0.027	-0.025	0.045	-0.034	-0.158	0.005	-0.03	-0.012	0.006	-0.009	-0.023	0.001	-0.132
PRKAG1 isoform 3 (UniProt P54619)	-0.02	-0.036	0	-0.004	0.022	0.008	0.002	0.049	-0.055	-0.037	-0.01	-0.114	0.006	-0.023	0.035	-0.249	-0.032	0.004	-0.003	-0.018
PLCG1 isoform 2 (UniProt P19174)	0.104	-0.139	0.038	0.017	0.05	0.012	-0.047	0.029	-0.003	0.046	0.016	-0.412 (active)	-0.09	0.16	-0.037	0.107	0.016	0.161	0.001	-0.178
PPP2R5C isoform 4 (UniProt Q13362)	0.125	-0.018	-0.019	0.017	0.031	0.155	-0.004	0.002	0.053	0.021	0.031	-0.021	-0.177	0.029	0.066	-0.011	-0.055	-0.01	-0.06	-0.036
PMM2 (UniProt O15305)	-0.054	-0.014	-0.01	0.011	0.009	0.071	0.016	0.034	-0.088	-0.113	0.006	0.08	0.013	0.012	0.056	-0.045	-0.017	-0.031	-0.015	0.009
POP1 (UniProt Q99575)	0.025	-0.023	0.033	-0.009	-0.054	-0.109	0.012	0.021	0.084	-0.01	-0.034	0.02	-0.023	-0.05	-0.005	0.012	0.009	-0.041	0.016	0.039
PARN (UniProt O95453)	0.001	-0.015	-0.009	-0.028	0.001	0.051	-0.009	0.04	-0.028	-0.036	0.028	-0.095	0.125	-0.025	0.048	-0.127	0.024	0.069	-0.037	-0.021
POLR2M (UniProt P0CAP2)	-0.025	-0.004	-0.05	-0.022	-0.015	0.094	-0.08	0.054	-0.044	-0.254 (active)	0.028	0.074	0.097	0.044	0.164	0.141	-0.052	0.012	0.013	-0.055
PIK3R1 (UniProt P27986)	0.01	-0.041	-0.002	-0.027	-0.075	0.054	0.045	0.014	-0.005	0.048	0.033	-0.044	0.002	0.022	0.232 (active)	-0.038	-0.026	0.051	0.056	-0.079
PDPK1 (UniProt O15530)	-0.015	-0.097	0.04	-0.048	-0.017	0.011	-0.028	0.01	-0.058	-0.179	-0.066	-0.282 (active)	0.081	0.013	-0.206	-0.173	-0.085	0.015	0.003	-0.143
PPOX (UniProt P50336)	0.324	-0.226	0.352	0.574 (active)	0.033	-0.178	0.116	0.021	0.471	0.475	0.173	-0.197	0.128	-0.077	0.304	0.427	0.019	0.091	0.378	0.02
